# Shown are actives, neighbours in structure and some others; about 2.1% of the full set was active somewhere.
# Abeta yeast res: compounds reversing amyloid beta toxicity in yeast | yeast expressing A-beta42, growth rescue, OD600, 48 h; response scale: 0% DMSO, 100% iron-clioquinol control | Potency, µM (titrated, usually from 46.1 µM), hits mostly activators | actives 0.063% (n = 410,000); note: nearly all actives have a fitted effect of over 55% in size
#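 Yeast A-beta toxicity model in growth medium with pinned compounds, 48 h at 30 C; growth read as absorbance at 600 nm. Normalized to FeCl3/clioquinol equimolar mix (positive) and DMSO (negative).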
# aSyn rescue: inhibitors of alpha-synuclein toxicity in yeast | Yeast expressing alpha-synuclein, growth rescue, BacTiter-Glo, 24 h | AID 652106 | actives 0.14% (n = 370,000) | Potency, µM (titrated, usually from 46.1 µM), for inactives: at the top dose growth rescue (activation), hits mostly activators; note: % of control where 0% means no effect; nearly all actives have a fitted effect of over 65% in size
#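 Rescue of yeast growth: cells expressing toxic alpha-synuclein, induced in galactose at OD600 0.02, incubated with compound 24 h at 30 C. ATP luminescence quantified growth; inhibitors of toxicity appear as activators.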
# FUS yeast rescue: suppressors of FUS proteinopathy in yeast; S. cerevisiae FUS-expressing, growth rescue, OD600, 24 h; actives 0.24% (n = 390,000); Potency, µM (series often up to 76.6 µM), most hits filed as activators;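 note: plate controls were DMSO vehicle for no effect and reference control for full effect; nearly all actives have a fitted effect of over 55% in size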
#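 Steps: raffinose overnight preculture; dilution to OD 0.005 in 2% galactose minimal medium; compound addition (concentration series); 24hr at 30C, 99% humidity; absorbance read at 600 nm.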
# TDP-43 yeast inh: inhibitors of TDP-43 toxicity in yeast; TDP-43 expressing yeast growth rescue, BacTiter-Glo, 24 h; Potency, µM (titrated, usually from 46.1 µM), for inactives: at the top dose growth rescue (activation), most hits filed as activators; actives 1.8% (n = 410,000); note: % of control where 0% means no effect; nearly all actives have a fitted effect of over 50% in size
#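 Readout is BacTiter-Glo luminescence of cell growth, so inhibitors register as activators. TDP-43-expressing yeast at OD600=0.02 in galactose medium, after raffinose pregrowth to mid-log, were incubated with compound for 24 hr at 30 deg C.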
# * = called active by the depositor; i = inactive; ? = inconclusive; / = no result given; [ ] = remark or other dose. Calls come from the whole dose curve; as a rule, active = well fitted curve in the direction sought with a large enough effect; inconclusive = small, poorly fitted or top-dose-only effect, or another doubt; inactive = no such curve, though single readings can be large; an effect the other way counts as inactive or inconclusive. Potency is the fitted concentration of half-maximal effect.
SMILES,Abeta yeast res,aSyn rescue,FUS yeast rescue,TDP-43 yeast inh
CCOC(=O)CCCC(=O)N1CCN(/[N+]([O-])=N/Oc2ccc([N+](=O)[O-])cc2[N+](=O)[O-])CC1,/,-84.3%,/,/
CNc1cncc(-c2ccc(F)c(F)c2)n1,i,23.3%,i,?
O=C(c1ccc2c(c1)OCO2)N1CCCC1,i,0.9%,10µM*,-29.0%
COc1ccc2c(c1)CCCN2C(=O)C1CCCN(S(=O)(=O)c2cccs2)C1 (stereo not given),/,/,i,/
CO[C@H]1/C=C/O[C@@]2(C)Oc3c(C)c(O)c4c(O)c(c(C=NN5CCN(C)CC5)c(O)c4c3C2=O)NC(=O)/C(C)=C\C=C\[C@H](C)[C@H](O)[C@@H](C)[C@@H](O)[C@@H](C)[C@H](OC(C)=O)[C@@H]1C,i,-1.9%,?,?
COc1ccc2c(c1)CN1C(=O)N(Cc3ccc(F)cc3)S(=O)(=O)CC21 (stereo not given),/,/,i,/
COc1ccccc1-c1cc(C(=O)N2CCN(c3ccccc3OC)CC2)no1,i,19.1%,i,17.8µM*
C(=N\Nc1nncc2ccccc12)/c1ccccc1,i,5.9%,i,22.4µM*
N#Cc1cc(-c2ccccc2)nnc1Sc1ccc(Cl)cc1,i,1.0%,i,?
CC(Oc1cccc(Cl)c1)C(=O)Nc1ccc([N+](=O)[O-])cn1 (stereo not given),i,-3.4%,/,12.6µM*
O=C(COc1ccccc1Cl)NC(=S)Nc1ccccc1N1CCCC1,?,6.2%,i,15.8µM*
CCOC(=O)c1sc(Nc2ccccc2Cl)nc1C,i,-2.8%,i,20µM*
Cc1cccc(Cn2c(-c3cccc(Br)c3)nc3ccccc32)c1,i,/,i,14.1µM*
COc1ccc(-c2nn(-c3ccccc3)cc2/C=C/C(=O)N(C)CC(=O)Nc2cccc(F)c2)cc1OC,i,1.6%,?,?
CCCc1c(C(=O)OCC)[nH]c2c1C(=O)CCC2,i,-5.5%,i,?
CCOC(=O)c1sc(Nc2ccc(Br)cc2)nc1C,i,0.5%,i,15.8µM*
O=C(c1cccc(Cl)c1)N1c2ncnn2C2(CCCCC2)[C@@H]2CCCC[C@@H]21,i,/,i,12.6µM*
COc1ccc(O)c(C(=O)c2cnn(-c3ccccc3)c2)c1,i,-8.3%,i,6.9%
C/C(=N\NC(=O)Cc1cccs1)c1ccco1,/,/,i,/
O=C(COC(=O)Cc1c(Cl)cccc1Cl)NC1CCCC1,i,11.7%,i,20µM*
CCC[C@H]1[C@@H](N(C)CC2CCCCC2)CC[C@@]23CCCN2C(=O)CCC[C@@H]13,/,/,i,/
Cc1ccc(NC(=O)N2CCCC(c3nc(-c4ccc(F)cc4)no3)C2)cc1 (stereo not given),i,5.9%,i,35.5µM*
Cc1cccc(-c2nc(CCNC(=O)COc3ccccc3)cs2)c1,i,/,i,35.5µM*
CCOC(=O)Cc1c(-c2cccc(Cl)c2)nc2c3ccccc3ccn12,i,1.0%,i,12.6µM*
Cc1ccc(Cl)cc1N1CCN(c2ncnc3c2nc2n3CCCCC2)CC1,i,/,i,25.1µM*
SMILES,Abeta yeast res,aSyn rescue,FUS yeast rescue,TDP-43 yeast inh
CC1(C)Oc2ccc(C(=O)NC3CCCC3)cc2NC1=O,/,/,i,/
Cc1ccc2[nH]c3c(Cl)ncnc3c2c1,i,13.2%,i,7.2%
CCN=C1SC(C(=O)Nc2cccc(OCC)c2)CC(=O)N1CC (stereo not given),i,2.3%,i,-7.3%
O=C(Nc1ccc(Cl)cc1)N1CCC(c2nc(-c3cccs3)no2)CC1,i,11.4%,?,?
COc1ccc(Br)cc1C(=O)Nc1ccccc1N1CCN(C(=O)c2ccccc2)CC1,i,29.0%,?,3.4%
CC(Cc1cccs1)NC(=S)Nc1ccccc1 (stereo not given),11.2µM*,0.9%,i,-10.7%[0.397 µM]
Cn1cc(/C=C/c2ccnc3ccccc23)c2ccccc21,/,-15.4%,/,/
COc1ccc(C2=CC(=O)C[C@H](c3ccc(F)cc3)C2)c(F)c1F,i,20.6%,?,15.8µM*
O=C(Nc1ccc(Cl)cc1)c1sccc1-n1cccc1,i,2.1%,i,?
N#Cc1ccc(OCC(=O)NCCCN2CCCC2=O)cc1,i,-4.1%,i,10.3%
CC(=O)n1cc([C@H]2C=C(C(=O)NCc3ccccc3)O[C@@H](OCc3ccc(CO)cc3)C2)c2ccccc21,i,-9.2%,25.1µM*,1.1%
CCCCN(CCCC)c1ccc(C=Nc2ccc(/C=C/c3ccnc4ccccc34)cc2)cc1C,/,-10.2%,/,/
COc1cc2c(cc1OC)/C(=C/c1ccc(Br)cc1)C(=O)OC2,i,15.8%,?,12.6µM*
O=C1CC(c2cccc([N+](=O)[O-])c2)c2c(ccc3ccccc23)N1 (stereo not given),i,4.3%,i,-8.3%
Cc1ccc2c(c1)-c1onc(C(=O)N3CCN(c4cccc(C)c4C)CC3)c1CO2,i,2.9%,i,3.7%
Cc1nc(SC2CC(=O)N(c3ccccc3)C2=O)n[nH]1 (stereo not given),i,-10.6%,i,4.47µM*
Cc1cc(C)c(S(=O)(=O)NCCc2ccccc2)c(C)c1,i,20µM*,i,3.9%
Cn1c2ccccc2c(=O)c2ccc(C#Cc3ccc(N)cc3)cc21,i,14.4%,?,11.2µM*
CC1(c2nnc(-c3ccc(F)cc3)o2)CC(c2c(Cl)cccc2Cl)=NO1 (stereo not given),i,-10.6%,i,35.5µM*
S=C1NC(c2ccccc2)=NCN1c1ccccc1,i,-0.2%,i,12.6µM*
Cc1ccccc1Cn1cc(CN2[C@H](CC(C)C)COc3cc(Br)ccc3S2(=O)=O)nn1,/,/,i,/
Cc1cccnc1Nc1nc(-c2ccc(O)cc2O)cs1,i,?,i,22.4µM*
COc1ccc(CCn2c3c(c(=O)[nH]c2=S)CN(CC(C)C)CN3)cc1OC,/,-1.3%,/,/
Clc1cccc(-n2ncc3c(NC4CCCCC4)ncnc32)c1,i,/,i,15.8µM*
Cc1nc(-c2ccccn2)nc(SCC(=O)c2ccc(F)cc2)c1Cl,i,?,i,11.2µM*
SMILES,Abeta yeast res,aSyn rescue,FUS yeast rescue,TDP-43 yeast inh
COc1cccc(NC(=S)NC(Cc2ccccc2)c2ccccc2)c1 (stereo not given),?,27.2%,i,11.2µM*
O=C(NCCc1csc(-c2cccnc2)n1)c1ccc(Br)o1,i,-29.8%,i,-1.5%
COC(=O)c1sc(-c2ccc(C(C)(C)C)cc2)cc1NC(=O)CSCC(=O)O,i,-22.3%,28.2µM*,15.0%
Cc1nn(CCCC(=O)NCCc2ccc(Cl)cc2)c(=O)c2c1sc1ccccc12,i,/,i,23.0%
C=CCN1C(=O)[C@@H](CC(=O)NCCCN2CCCC2=O)[C@]2(C(=O)OC)CCCCC=C12,/,/,i,/
CCCCN(CC)C(=O)CSc1c2c(nc3ccc(Cl)cc13)CCCC2,i,/,i,22.4µM*
O=C(COCc1ccccc1)N1CC[C@H]2[C@H](CCCN2Cc2ccc(F)cc2)C1,/,/,i,/
